# Data taken from article PMC8384837, “Expanding the binding specificity for RNA recognition by a PUF domain”.
# Changes are numbered by the printed parent chain.
# Key:
# Assay in all cases: yeast three-hybrid, YBZ-1, SC-Leu-His + 0.5 mM 3-AT, 4 days
# Conditions in all cases: tags: N-Gal4 AD-HA kept; label: inside an RPR1-promoter hybrid RNA with tandem MS2 sites; ssRNA
# PUM1 PUF domain R7-RRN = PUM1 PUF domain R7-RRN (Homo sapiens, UniProt Q14671 828-1176, S1079R;N1080R;E1083N)
# Outline: (§1)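 The interaction score is the log change in how often each variant appears, from input to selection. Frequencies came from PCR-amplified, Illumina-sequenced repeat regions of Pumilio-1 PUF domain libraries grown in strain YBZ-1 (LexA–MS2 coat fusion, HIS3 reporter) alongside matching RNA elements. Input plates were SC-Leu and selection plates were SC-Leu-His + 0.5 mM 3-AT, each for four days, and the log2 calculation used a pseudocount of 1 where a variant was absent.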
# PUM1 PUF domain R3-GPR = PUM1 PUF domain R3-GPR (Homo sapiens, UniProt Q14671 828-1176, C935G;R936P;Q939R)
# Sequence of PUM1 PUF domain R3-GPR (Q14671 828-1176 C935G/R936P/Q939R): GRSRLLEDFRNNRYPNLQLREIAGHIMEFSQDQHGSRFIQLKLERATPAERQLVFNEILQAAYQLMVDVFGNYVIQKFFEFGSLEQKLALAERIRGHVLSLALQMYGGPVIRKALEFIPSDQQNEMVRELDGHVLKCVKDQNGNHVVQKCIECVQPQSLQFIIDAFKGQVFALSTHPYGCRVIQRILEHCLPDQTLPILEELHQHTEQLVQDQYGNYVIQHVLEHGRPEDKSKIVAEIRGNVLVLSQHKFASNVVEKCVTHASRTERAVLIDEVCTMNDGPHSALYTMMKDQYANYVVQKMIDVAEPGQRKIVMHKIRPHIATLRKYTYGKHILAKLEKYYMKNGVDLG
# Outline: as §1
# PUM1 PUF domain R3-IWG = PUM1 PUF domain R3-IWG (Homo sapiens, UniProt Q14671 828-1176, C935I;R936W;Q939G)
# Sequence of PUM1 PUF domain R3-IWG (Q14671 828-1176 C935I/R936W/Q939G): as the sequence (Q14671 828-1176 C935G/R936P/Q939R) above, with G108I, P109W, R112G counted along it
# Outline: as §1
# PUM1 PUF domain R1-QCR = PUM1 PUF domain R1-QCR (Homo sapiens, UniProt Q14671 828-1176, S863Q;R864C;Q867R)
# Outline: as §1
# PUM1 PUF domain R1-SYK = PUM1 PUF domain R1-SYK (Homo sapiens, UniProt Q14671 828-1176, R864Y;Q867K)
# Outline: as §1
# PUM1 PUF domain R6-HWW = target: T1, PUM1 PUF domain R6-HWW (Homo sapiens, UniProt Q14671 828-1176, N1043H;Y1044W;Q1047W)
# T1 sequence: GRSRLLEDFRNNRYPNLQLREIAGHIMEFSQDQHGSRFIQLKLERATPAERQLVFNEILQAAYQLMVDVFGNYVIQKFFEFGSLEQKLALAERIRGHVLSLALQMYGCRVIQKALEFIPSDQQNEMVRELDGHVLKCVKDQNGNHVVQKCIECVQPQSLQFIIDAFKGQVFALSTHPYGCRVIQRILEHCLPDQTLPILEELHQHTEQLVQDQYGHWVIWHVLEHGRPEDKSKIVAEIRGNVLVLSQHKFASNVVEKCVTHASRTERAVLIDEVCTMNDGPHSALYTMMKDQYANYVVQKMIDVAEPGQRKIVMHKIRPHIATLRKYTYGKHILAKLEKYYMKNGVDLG
# Outline: as §1
# PUM1 PUF domain R6-NWL = target: T2, PUM1 PUF domain R6-NWL (Homo sapiens, UniProt Q14671 828-1176, Y1044W;Q1047L)
# T2 sequence: T1 sequence with H216N, W220L
# Outline: as §1
# PUM1 PUF domain R2-VWW = PUM1 PUF domain R2-VWW (Homo sapiens, UniProt Q14671 828-1176, N899V;Y900W;Q903W)
# Outline: as §1
# PUM1 PUF domain R2-FWW = PUM1 PUF domain R2-FWW (Homo sapiens, UniProt Q14671 828-1176, N899F;Y900W;Q903W)
# Outline: as §1
# PUM1 PUF domain R5-RQN = PUM1 PUF domain R5-RQN (Homo sapiens, UniProt Q14671 828-1176, C1007R;R1008Q;Q1011N)
# Outline: as §1
sequence,measurement,setting,value
GGCUAGAACUAGUGGAUCCCCCGGCGCCCGGCGGCUCGAGCCCGGGUAAGUCUAAAUAGUCUGCAUGCCGCCGGGCGCCAUGCCUGCAGGUCGACUCUAGAAAACAUG,binding signal,PUM1 PUF domain R7-RRN,3.94 log2 enrichment (interaction score)
GGCUAGAACUAGUGGAUCCCCCGGCGCCCGGCGGCUCGAGCCCGGGUAAGUGUAAUUAGUCUGCAUGCCGCCGGGCGCCAUGCCUGCAGGUCGACUCUAGAAAACAUG,binding signal,PUM1 PUF domain R3-GPR,3.57 log2 enrichment (interaction score)
same,binding signal,PUM1 PUF domain R3-IWG,3.86 log2 enrichment (interaction score)
GGCUAGAACUAGUGGAUCCCCCGGCGCCCGGCGGCUCGAGCCCGGGUAAGUGUAAAUCGUCUGCAUGCCGCCGGGCGCCAUGCCUGCAGGUCGACUCUAGAAAACAUG,binding signal,PUM1 PUF domain R1-QCR,2.48 log2 enrichment (interaction score)
same,binding signal,PUM1 PUF domain R1-SYK,2.72 log2 enrichment (interaction score)
GGCUAGAACUAGUGGAUCCCCCGGCGCCCGGCGGCUCGAGCCCGGGUAAGUGUAAAUAGUCUGCAUGCCGCCGGGCGCCAUGCCUGCAGGUCGACUCUAGAAAACAUG,binding signal,PUM1 PUF domain R6-HWW,4.93 log2 enrichment (interaction score)
same,binding signal,PUM1 PUF domain R6-NWL,5.32 log2 enrichment (interaction score)
same,binding signal,PUM1 PUF domain R3-GPR,0.81 log2 enrichment (interaction score)
same,binding signal,PUM1 PUF domain R3-IWG,5.45 log2 enrichment (interaction score)
GGCUAGAACUAGUGGAUCCCCCGGCGCCCGGCGGCUCGAGCCCGGGUAAGUGUAACUAGUCUGCAUGCCGCCGGGCGCCAUGCCUGCAGGUCGACUCUAGAAAACAUG,binding signal,PUM1 PUF domain R3-GPR,1.8 log2 enrichment (interaction score)
GGCUAGAACUAGUGGAUCCCCCGGCGCCCGGCGGCUCGAGCCCGGGUAAGUUUAAAUAGUCUGCAUGCCGCCGGGCGCCAUGCCUGCAGGUCGACUCUAGAAAACAUG,binding signal,PUM1 PUF domain R7-RRN,4.89 log2 enrichment (interaction score)
GGCUAGAACUAGUGGAUCCCCCGGCGCCCGGCGGCUCGAGCCCGGGUAAGUGUAAAAAGUCUGCAUGCCGCCGGGCGCCAUGCCUGCAGGUCGACUCUAGAAAACAUG,binding signal,PUM1 PUF domain R2-VWW,2.5 log2 enrichment (interaction score)
same,binding signal,PUM1 PUF domain R2-FWW,4.3 log2 enrichment (interaction score)
GGCUAGAACUAGUGGAUCCCCCGGCGCCCGGCGGCUCGAGCCCGGGUAAGUGAAAAUAGUCUGCAUGCCGCCGGGCGCCAUGCCUGCAGGUCGACUCUAGAAAACAUG,binding signal,PUM1 PUF domain R6-NWL,2.34 log2 enrichment (interaction score)
GGCUAGAACUAGUGGAUCCCCCGGCGCCCGGCGGCUCGAGCCCGGGUAAGUGUAAAUUGUCUGCAUGCCGCCGGGCGCCAUGCCUGCAGGUCGACUCUAGAAAACAUG,binding signal,PUM1 PUF domain R1-QCR,1.4 log2 enrichment (interaction score)
GGCUAGAACUAGUGGAUCCCCCGGCGCCCGGCGGCUCGAGCCCGGGUAAGUGUGAAUAGUCUGCAUGCCGCCGGGCGCCAUGCCUGCAGGUCGACUCUAGAAAACAUG,binding signal,PUM1 PUF domain R5-RQN,1.54 log2 enrichment (interaction score)
GGCUAGAACUAGUGGAUCCCCCGGCGCCCGGCGGCUCGAGCCCGGGUAAGUGUAAGUAGUCUGCAUGCCGCCGGGCGCCAUGCCUGCAGGUCGACUCUAGAAAACAUG,binding signal,PUM1 PUF domain R3-GPR,1.82 log2 enrichment (interaction score)
same,binding signal,PUM1 PUF domain R3-IWG,5.3 log2 enrichment (interaction score)
GGCUAGAACUAGUGGAUCCCCCGGCGCCCGGCGGCUCGAGCCCGGGUAAGUGUCAAUAGUCUGCAUGCCGCCGGGCGCCAUGCCUGCAGGUCGACUCUAGAAAACAUG,binding signal,PUM1 PUF domain R5-RQN,4.58 log2 enrichment (interaction score)
